PubChem BioAssay (Tox21)
Records with an inconclusive call do not appear. Activity calls are given as the source filed them. Unless noted, calls follow the shape of the dose curve; as a rule, active = well fitted curve in the direction sought with a large enough effect in the repeat runs; inconclusive = weak or mixed curves; inactive = no such curve, though single readings can be large; an effect the other way counts as inactive or inconclusive.

Assays:
[1] = qHTS assay to identify small molecule agonists of the hypoxia (HIF-1) signaling pathway - cell viability counter screen (AID 1224844; calls by dose curve; also: nearly all actives have a fitted effect of over 50% in size)
How it was run: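 CellTiter-Glo luminescence read-out, 30 min RT, taken in the same wells as the beta-lactamase HRE reporter assay; HRE-bla ME-180 cells, 0.5% dialyzed FBS, 17 hr compound treatment at 37C, 5% CO2.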

[2] = qHTS assay to identify small molecule agonists of H2AX (AID 1224845; active = well fitted activation curve with a large enough effect in the signal ratio in the repeat runs, not every such curve was filed as active; the % refers to the signal ratio)
How it was run: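 Phospho-H2AX Ser139 measured by HTRF (ex 320 nm; em 665 and 620 nm) after 24 hr antibody incubation. Compounds, 15 concentrations, 0.76% DMSO, were applied to CHO-K1 cells for 3hr at 37C before lysis.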

[3] = qHTS assay to identify small molecule agonists of the hypoxia (HIF-1) signaling pathway (AID 1224846; active = well fitted activation curve with a large enough effect in the signal ratio in the repeat runs, not every such curve was filed as active; the % refers to the signal ratio)
How it was run: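 Beta-lactamase FRET read-out (CCF4-AM substrate) from ME-180 cells carrying an HRE-driven bla reporter, after 17 hrs compound exposure at 37C/5% CO2. Cells were seeded at 2,000 per well in 0.5% dialyzed FBS medium and preincubated 5 hrs.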

[4] = qHTS assay to identify small molecule agonists of H2AX - cell viability counter screen (AID 1224847; calls by dose curve; also: top concentration of the series differs between compounds; nearly all actives have a fitted effect of over 30% in size)
How it was run: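 Quantitative HTS viability measurement: CHO-K1 wild-type cells in serum (10% FBS) medium, short 3 hr drug exposure at 37C with 0.76% DMSO, CellTiter-Glo luminescent detection.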

[5] = qHTS RealTime-Glo MT Cell Viability Assay in HepG2 cells - 24 hour (AID 1224867); also: nearly all actives have a fitted effect of over 50% in size
How it was run: (§1)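 Tox21 10K library screened in qHTS format on HepG2 cells carrying RealTime-Glo reagents. Compounds were added after a 5 h preincubation, and the luminescent signal from continuous culture was measured repeatedly during 40 h treatment.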

[6] = qHTS RealTime-Glo MT Cell Viability Assay in HEK293 cells - 32 hour (AID 1224868); also: top concentration of the series differs between compounds; nearly all actives have a fitted effect of over 50% in size
How it was run: (§2)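 Luminescence generated by NanoLuc from substrate produced by living HEK293 cells served as the viability signal. Each value reflects the reading at its stated time point during continuous 40 h compound exposure at 37 C.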

[7] = A CellTox Green Cytotoxicity Assay to monitor cytotoxicity in HEK293 cells - 0 hour (AID 1224869); also: nearly all actives have a fitted effect of over 50% in size
How it was run: (§3)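 Read-out: fluorescence of a cell-impermeant cyanine dye staining DNA of dead cells, proportional to cytotoxicity. HEK293, 600 cells/well with reagent, compound (23 nL DMSO) added after 5 h; reads at 0, 8, 16, 24, 32, 40 h.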

[8] = qHTS RealTime-Glo MT Cell Viability Assay in HepG2 cells - 40 hour (AID 1224870); also: nearly all actives have a fitted effect of over 50% in size
How it was run: (§4)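 Real-time viability: cells seeded at 600 per well together with NanoLuc and cell-permeant prosubstrate, compounds added after 5 h incubation. Luminescence tracked at 0, 8, 16, 24, 32 and 40 h of exposure.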

[9] = A CellTox Green Cytotoxicity Assay to monitor cytotoxicity in HEK293 cells - 40 hour (AID 1224871); also: nearly all actives have a fitted effect of over 45% in size
How it was run: as §3

[10] = qHTS RealTime-Glo MT Cell Viability Assay in HEK293 cells - 16 hour (AID 1224872)
How it was run: as §2

[11] = qHTS RealTime-Glo MT Cell Viability Assay in HepG2 cells - 8 hour (AID 1224873); also: nearly all actives have a fitted effect of over 55% in size
How it was run: as §4

[12] = qHTS RealTime-Glo MT Cell Viability Assay in HEK293 cells - 40 hour (AID 1224874); settings: RealTime-Glo luminescence; max response: active compounds read low; also: nearly all actives have a fitted effect of over 50% in size
How it was run: (§5)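 Luminescence readout at each listed time point; HEK293, 600 cells/well, RealTime-Glo MT reagent added with cells; compounds pinned (23 nL in DMSO) after 5 h at 37 C; continuous culture at 37 C.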

[13] = A CellTox Green Cytotoxicity Assay to monitor cytotoxicity in HEK293 cells - 24 hour (AID 1224875); also: nearly all actives have a fitted effect of over 45% in size
How it was run: as §3

[14] = A CellTox Green Cytotoxicity Assay to monitor cytotoxicity in HepG2 cells - 16 hour (AID 1224876); also: nearly all actives have a fitted effect of over 45% in size
How it was run: (§6)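 HepG2, 600 cells/well premixed w/ CellTox Green; 5 h settle, 37 C/5% CO2; pintool cpd add (DMSO); 37 C, 40 h; fluorescence read at 0, 8, 16, 24, 32, 40 h.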

[15] = A CellTox Green Cytotoxicity Assay to monitor cytotoxicity in HepG2 cells - 24 hour (AID 1224878); also: nearly all actives have a fitted effect of over 45% in size
How it was run: as §6

[16] = A CellTox Green Cytotoxicity Assay to monitor cytotoxicity in HepG2 cells - 40 hour (AID 1224879); also: nearly all actives have a fitted effect of over 40% in size
How it was run: as §6

[17] = qHTS RealTime-Glo MT Cell Viability Assay in HEK293 cells - 0 hour (AID 1224880)
How it was run: as §5

[18] = qHTS assay to identify small molecule antagonists of the estrogen related receptor (ERR) signaling pathway from Tox21 library (AID 1224848); also: nearly all actives have a fitted effect of over 50% in size
How it was run: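 ERR cell line, 2,000 cells/well. 6 h settle, then compound (DMSO) added; 18 h at 37 C; ONE-Glo luminescence after 30 min RT.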

[19] = qHTS assay to identify small molecule agonists of the estrogen related receptor (ERR) signaling pathway from Tox21 library (AID 1224849; calls by dose curve; also: nearly all actives have a fitted effect of over 15% in size); settings: ERR reporter cell line, ONE-Glo luciferase, 18 h; at 92.4 µM (top of the series) unless noted
How it was run: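 Luminescence readout (ONE-Glo, 30 min RT) after 18 h compound exposure at 37 C of NTP-supplied ERR reporter cells; cells were plated 6 h before compound addition by pin tool.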

[20] = qHTS RealTime-Glo MT Cell Viability Assay in HepG2 cells - 32 hour (AID 1224877); also: nearly all actives have a fitted effect of over 55% in size
How it was run: as §1
% is scaled to controls: 0 for no effect and ±100 for the full control effect.

CC(=O)O[C@H]1C[C@@H]2CC[C@@H]3[C@H](CC[C@@]4(C)[C@H]3C[C@H]([N+]3(C)CCCCC3)[C@@H]4OC(C)=O)[C@@]2(C)C[C@@H]1N1CCCCC1
inactive: Potency [1] | Potency [2] | outcome [3] | Potency [4] | Potency [5] | Potency [6] | Potency [7] | Potency [8] | Potency [9] | Potency [10] | Potency [11] | max response [12] 3.64% | Potency [13] | Potency [14] | Potency [15] | Potency [16] | Potency [17]

Nc1nc(N)c(-c2ccccc2)s1
inactive: Potency [1] | Potency [2] | outcome [3] | Potency [4] | Potency [18] | activity change, positive = activation [19] 3.26% [at 42.5 µM] | Potency [5] | Potency [6] | Potency [7] | Potency [8] | Potency [9] | Potency [10] | Potency [11] | max response [12] 5.71% | Potency [13] | Potency [20] | Potency [15] | Potency [16] | Potency [17]

COc1ccccc1OC(=O)Oc1ccccc1OC
inactive: Potency [1] | Potency [2] | outcome [3] | Potency [4] | Potency [5] | Potency [6] | Potency [7] | Potency [8] | Potency [9] | Potency [10] | Potency [11] | max response [12] 1.1% | Potency [13] | Potency [14] | Potency [15] | Potency [16] | Potency [17]

CCN(CCO)CCCC(C)Nc1ccnc2cc(Cl)ccc12 (stereo not drawn)
inactive: activity change, negative = cytotoxicity [1] 2.32% [at 6.97 µM] | activation (H2AX phosphorylation) [2] -1.66% [at 14 µM] | activation [3] 0.22% [at 7.01 µM] | activity change, negative = cytotoxicity [4] 1.55% [at 14 µM] | activity change, negative = cytotoxicity [5] 2.56% [at 6.97 µM] | activity change, negative = cytotoxic [6] 2.9% [at 6.97 µM] | cytotoxicity [7] -2.9% [at 6.97 µM] | activity change, negative = cytotoxic [8] 0.0181% [at 6.97 µM] | activity change, negative = cytotoxicity [10] 2.31% [at 6.97 µM] | viability change, negative = cytotoxic [11] 4.72% [at 6.97 µM] | max response [12] -1.22% | activity change [13] -1.16% [at 6.97 µM, active compounds read high] | activity change, negative = cytotoxic [20] 2.34% [at 6.97 µM] | cytotoxicity [15] 14.8% [at 6.97 µM] | cytotoxicity increase [16] 10.5% [at 6.97 µM] | activity change, negative = cytotoxicity [17] 3.38% [at 6.97 µM]

CCCCCCCCCCCCCCCCCBr
inactive: activity change, negative = cytotoxicity [1] 2.27% [at 15.8 µM] | activation (H2AX phosphorylation) [2] -1.13% [at 31.6 µM] | activation [3] -0.885% [at 15.8 µM] | activity change, negative = cytotoxicity [4] 1.9% [at 31.6 µM] | activity change, negative = cytotoxicity [5] 0.544% [at 15.8 µM] | cytotoxicity [7] -0.244% [at 15.8 µM] | activity change, negative = cytotoxic [8] 11.3% [at 15.8 µM] | cytotoxicity increase [9] -9.92% [at 15.8 µM] | activity change, negative = cytotoxicity [10] -1.86% [at 15.8 µM] | viability change, negative = cytotoxic [11] -6.16% [at 15.8 µM] | max response [12] 3.16% | activity change [13] -8.25% [at 15.8 µM, active compounds read high] | cytotoxicity increase [14] -9.75% [at 15.8 µM] | activity change, negative = cytotoxic [20] 4.28% [at 15.8 µM] | cytotoxicity [15] -11% [at 15.8 µM] | cytotoxicity increase [16] -11.7% [at 15.8 µM] | activity change, negative = cytotoxicity [17] -0.712% [at 15.8 µM]

COC(=O)CSc1cc(N=c2sc(=O)n3n2CCCC3)c(F)cc1Cl
inactive: Potency [1] | Potency [2] | outcome [3] | Potency [4] | Potency [5] | Potency [6] | Potency [7] | Potency [8] | Potency [9] | Potency [10] | Potency [11] | max response [12] 3.98% | Potency [14] | Potency [20] | Potency [15] | Potency [16] | Potency [17]
